# PubChem BioAssay (NCI)
# About 79,000 compounds went through this panel and 15% of them were active in at least one assay; those are over-represented in the sample as a whole. A number with no mark means an inactive call. Calls of active or inactive are those of the source. Rule as the data show it: active = growth inhibition above about 70%; inactive = the rest.
# Tests used:
# [1] = NCI Yeast Anticancer Drug Screen. Data for the mec2-1 strain (AID 157); conditions: S. cerevisiae mec2-1 strain, stronger effect = higher value
# Method in brief: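 Strain: mec2-1 (DNA repair/cell cycle alteration). Compound exposure, then growth measured; inhibition expressed relative to vehicle.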
# [2] = NCI Yeast Anticancer Drug Screen. Data for the rad14 strain (AID 159);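 also: 0% = growth of vehicle-treated control cultures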; conditions: S. cerevisiae rad14 strain growth inhibition, stronger effect = higher value
# Method in brief: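 A mutant yeast strain defective in DNA damage repair is treated with compound; inhibition of its growth is scored against untreated, vehicle-exposed cultures.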
# [3] = NCI Yeast Anticancer Drug Screen. Data for the sgs1 mgt1 strain (AID 161);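 also: 0% = growth of cultures given vehicle only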; conditions: S. cerevisiae sgs1 mgt1 strain, stronger effect = higher value
# Method in brief: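 Test agents were incubated with a DNA-repair-mutant yeast strain. Growth was then read and compared against vehicle-treated controls.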
# [4] = NCI Yeast Anticancer Drug Screen. Data for the cln2 rad14 strain (AID 165);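 also: 0% = growth equal to vehicle treated cultures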; conditions: S. cerevisiae cln2 rad14 strain, stronger effect = higher value
# Method in brief: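 Compounds are applied to the cln2 rad14 yeast strain, and growth is then compared with that of vehicle-treated cultures to give inhibition.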
# [5] = NCI Yeast Anticancer Drug Screen. Data for the bub3 strain (AID 167); conditions: S. cerevisiae bub3 mutant strain, stronger effect = higher value
# Method in brief: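 Steps: expose the mutant yeast strain to compound; grow alongside vehicle-treated cultures; measure growth; express inhibition against the vehicle cultures.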
# [6] = NCI Yeast Anticancer Drug Screen. Data for the wt2 strain (AID 169);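 also: 0% = growth of vehicle-treated yeast cultures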; conditions: S. cerevisiae wt2 strain growth inhibition, stronger effect = higher value
# Method in brief: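 This strain belongs to a panel of yeast strains with defined genetic alterations in DNA damage repair or cell cycle control. Compounds are applied, and growth inhibition is measured against vehicle-treated cultures.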
# [7] = NCI Yeast Anticancer Drug Screen. Data for the mlh1 strain (AID 171);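 also: 0% = growth of vehicle-treated control cultures of the same strain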; conditions: S. cerevisiae mlh1 strain growth inhibition, stronger effect = higher value
# Method in brief: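 Growth of the mutant yeast strain after compound exposure, expressed as inhibition relative to vehicle-only controls.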
# [8] = NCI Yeast Anticancer Drug Screen. Data for the sgs1 strain (AID 173);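 also: 0% = growth of vehicle-only control cultures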; conditions: S. cerevisiae sgs1 mutant, stronger effect = higher value
# Method in brief: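 Growth of a yeast strain bearing a defined genetic alteration is measured after compound treatment. Inhibition is expressed relative to vehicle-only controls.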
# [9] = NCI Yeast Anticancer Drug Screen. Data for the mlh1 rad18 strain (AID 175); conditions: S. cerevisiae mlh1 rad18 strain growth inhibition, stronger effect = higher value
# Method in brief: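 Read-out is yeast growth inhibition, calculated against vehicle-only controls. The compound was applied to a strain engineered with DNA damage repair alterations.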
# [10] = NCI Yeast Anticancer Drug Screen. Data for the rad18 strain (AID 177); conditions: S. cerevisiae rad18 mutant growth inhibition, stronger effect = higher value
# Method in brief: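 Growth of the mutant yeast strain after compound exposure, normalised to vehicle-only cultures.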
# [11] = NCI Yeast Anticancer Drug Screen. Data for the rad52 strain (AID 147);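 also: 0% = growth of vehicle-treated control cultures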; conditions: S. cerevisiae rad52 mutant growth inhibition, stronger effect = higher value
# Method in brief: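 Compounds are applied to a genetically defined yeast strain lacking normal DNA damage repair, and inhibition of growth is expressed relative to cultures given vehicle only.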
# [12] = NCI Yeast Anticancer Drug Screen. Data for the wt1 strain (AID 149);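 also: 0% = growth of vehicle-treated wt1 cultures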; conditions: S. cerevisiae wt1 strain (SPY 50644) growth inhibition, stronger effect = higher value
# Method in brief: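 Compounds are added to wt1 yeast cultures. Growth is then measured. Inhibition is expressed relative to vehicle-treated controls.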
# [13] = NCI Yeast Anticancer Drug Screen. Data for the rad50EPP+ strain (AID 151);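 also: 0% = growth of vehicle-treated control cultures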; conditions: S. cerevisiae rad50 mutant strain, stronger effect = higher value
# Method in brief: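 Compounds were applied to the rad50EPP+ yeast strain, which bears a defined DNA repair alteration, and growth inhibition was determined relative to vehicle-treated cultures.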
# [14] = NCI Yeast Anticancer Drug Screen. Data for the mgt1 strain (AID 153); conditions: S. cerevisiae mgt1 mutant growth inhibition, stronger effect = higher value
# Method in brief: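 Strain: mgt1 yeast, one of a set carrying defined DNA damage repair or cell cycle control alterations. Compound-treated growth compared with vehicle.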
# [15] = NCI Yeast Anticancer Drug Screen. Data for the rad50 strain (AID 155);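 also: 0% = growth of vehicle-only cultures of the same strain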; conditions: S. cerevisiae rad50 strain growth inhibition, stronger effect = higher value
# Method in brief: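 Inhibition values express reduced yeast growth in compound-treated cultures relative to vehicle-treated controls.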
# [16] = NCI Yeast Anticancer Drug Screen. Data for the CLN2oe strain (AID 163);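 also: 0% = growth of vehicle-only control cultures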; conditions: S. cerevisiae CLN2oe strain, stronger effect = higher value
# Method in brief: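 Growth of a genetically modified yeast strain is measured after compound exposure and compared with cultures given vehicle alone.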
# [17] = at 5.0 µM (retest, dose inferred, filed as 0.5)
# [18] = at 50.0 µM (retest, dose inferred, filed as 5.0)
smiles,measurement,setting,value
Cc1nc(Nc2ccccc2[N+](=O)[O-])sc1C(=O)CC(=O)C(=O)Nc1c(C(C)C)cccc1C(C)C,growth inhibition,[1]; [17],3%
same,growth inhibition,[1]; at 11.0 µM,3%
same,growth inhibition,[1]; at 33.0 µM,6%
same,growth inhibition,[1]; [18],8%
same,growth inhibition,[1]; at 50.0 µM,17.9%
same,growth inhibition,[1]; at 100.0 µM,6%
same,growth inhibition,[2]; at 1.2 µM,0%
same,growth inhibition,[2]; at 3.7 µM,-2%
same,growth inhibition,[2]; at 11.0 µM,1%
same,growth inhibition,[2]; at 33.0 µM,0%
same,growth inhibition,[2]; at 100.0 µM,3%
same,growth inhibition,[3]; [17],7%
same,growth inhibition,[3]; [18],11%
same,growth inhibition,[3]; at 50.0 µM,34%
same,growth inhibition,[4]; [17],35%
same,growth inhibition,[4]; [18],12%
same,growth inhibition,[4]; at 50.0 µM,47.1%
same,growth inhibition,[5]; at 1.2 µM,3%
same,growth inhibition,[5]; at 3.7 µM,5%
same,growth inhibition,[5]; [17],-3%
same,growth inhibition,[5]; at 11.0 µM,7%
same,growth inhibition,[5]; at 33.0 µM,12%
same,growth inhibition,[5]; [18],33%
same,growth inhibition,[5]; at 50.0 µM,41.2%
same,growth inhibition,[5]; at 100.0 µM,12%
same,growth inhibition,[6]; at 1.2 µM,-1%
same,growth inhibition,[6]; at 3.7 µM,0%
same,growth inhibition,[6]; at 11.0 µM,0%
same,growth inhibition,[6]; at 33.0 µM,2%
same,growth inhibition,[6]; at 100.0 µM,0%
same,growth inhibition,[7]; at 1.2 µM,2%
same,growth inhibition,[7]; at 3.7 µM,3%
same,growth inhibition,[7]; at 11.0 µM,5%
same,growth inhibition,[7]; at 33.0 µM,5%
same,growth inhibition,[7]; at 100.0 µM,5%
same,growth inhibition,[8]; at 1.2 µM,2%
same,growth inhibition,[8]; at 3.7 µM,4%
same,growth inhibition,[8]; at 11.0 µM,2%
same,growth inhibition,[8]; at 33.0 µM,7%
same,growth inhibition,[8]; at 100.0 µM,6%
same,growth inhibition,[9]; [17],4%
same,growth inhibition,[9]; [18],14%
same,growth inhibition,[9]; at 50.0 µM,-5.1%
same,growth inhibition,[10]; at 1.2 µM,-3%
same,growth inhibition,[10]; at 3.7 µM,1%
same,growth inhibition,[10]; at 11.0 µM,1%
same,growth inhibition,[10]; at 33.0 µM,0%
same,growth inhibition,[10]; at 100.0 µM,-3%
Cc1ccc(NC(c2ccccc2)c2ccc3cccnc3c2O)cc1 (stereo not drawn),growth inhibition,[11]; at 1.2 µM,-1%
same,growth inhibition,[11]; at 3.7 µM,0%
same,growth inhibition,[11]; at 11.0 µM,-1%
same,growth inhibition,[11]; at 33.0 µM,-1%
same,growth inhibition,[11]; at 100.0 µM,-2%
same,growth inhibition,[12]; at 1.2 µM,1%
same,growth inhibition,[12]; at 3.7 µM,4%
same,growth inhibition,[12]; at 11.0 µM,4%
same,growth inhibition,[12]; at 33.0 µM,1%
same,growth inhibition,[12]; at 100.0 µM,1%
same,growth inhibition,[13]; at 1.2 µM,-3%
same,growth inhibition,[13]; at 3.7 µM,-1%
same,growth inhibition,[13]; at 11.0 µM,-4%
same,growth inhibition,[13]; at 33.0 µM,-3%
same,growth inhibition,[13]; at 100.0 µM,-2%
same,growth inhibition,[14]; at 1.2 µM,0%
same,growth inhibition,[14]; at 3.7 µM,2%
same,growth inhibition,[14]; at 11.0 µM,1%
same,growth inhibition,[14]; at 33.0 µM,2%
same,growth inhibition,[14]; at 100.0 µM,0%
same,growth inhibition,[15]; at 1.2 µM,1%
same,growth inhibition,[15]; at 3.7 µM,-2%
same,growth inhibition,[15]; [17],18%
same,growth inhibition,[15]; at 11.0 µM,6%
same,growth inhibition,[15]; at 33.0 µM,-2%
same,growth inhibition,[15]; [18],29%
same,growth inhibition,[15]; at 50.0 µM,67.1%
same,growth inhibition,[15]; at 100.0 µM,-3%
same,growth inhibition,[1]; at 1.2 µM,1%
same,growth inhibition,[1]; at 3.7 µM,2%
same,growth inhibition,[1]; [17],5%
same,growth inhibition,[1]; at 11.0 µM,1%
same,growth inhibition,[1]; at 33.0 µM,2%
same,growth inhibition,[1]; [18],6%
same,growth inhibition,[1]; at 50.0 µM,50.6%
same,growth inhibition,[1]; at 100.0 µM,12%
same,growth inhibition,[2]; at 1.2 µM,0%
same,growth inhibition,[2]; at 3.7 µM,-1%
same,growth inhibition,[2]; at 11.0 µM,1%
same,growth inhibition,[2]; at 33.0 µM,-26%
same,growth inhibition,[2]; at 100.0 µM,2%
same,growth inhibition,[3]; [17],9%
same,growth inhibition,[3]; [18],10%
same,growth inhibition,[3]; at 50.0 µM,79.7% (active)
same,growth inhibition,[16]; at 1.2 µM,0%
same,growth inhibition,[16]; at 3.7 µM,-1%
same,growth inhibition,[16]; at 11.0 µM,0%
same,growth inhibition,[16]; at 33.0 µM,2%
same,growth inhibition,[16]; at 100.0 µM,5%
same,growth inhibition,[5]; at 1.2 µM,-8%
same,growth inhibition,[5]; at 3.7 µM,-1%
same,growth inhibition,[5]; [17],-18%
same,growth inhibition,[5]; at 11.0 µM,-31%
same,growth inhibition,[5]; at 33.0 µM,8%
same,growth inhibition,[5]; [18],-3%
same,growth inhibition,[5]; at 50.0 µM,56.5%
same,growth inhibition,[5]; at 100.0 µM,3%
same,growth inhibition,[6]; at 1.2 µM,0%
same,growth inhibition,[6]; at 3.7 µM,1%
same,growth inhibition,[6]; at 11.0 µM,-1%
same,growth inhibition,[6]; at 33.0 µM,-1%
same,growth inhibition,[6]; at 100.0 µM,-2%
same,growth inhibition,[7]; at 1.2 µM,2%
same,growth inhibition,[7]; at 3.7 µM,2%
same,growth inhibition,[7]; at 11.0 µM,3%
same,growth inhibition,[7]; at 33.0 µM,-22%
same,growth inhibition,[7]; at 100.0 µM,9%
same,growth inhibition,[8]; at 1.2 µM,2%
same,growth inhibition,[8]; at 3.7 µM,3%
same,growth inhibition,[8]; at 11.0 µM,3%
same,growth inhibition,[8]; at 33.0 µM,0%
same,growth inhibition,[8]; at 100.0 µM,-3%
same,growth inhibition,[9]; [17],5%
same,growth inhibition,[9]; [18],10%
same,growth inhibition,[9]; at 50.0 µM,33%
same,growth inhibition,[10]; at 1.2 µM,-15%
same,growth inhibition,[10]; at 3.7 µM,3%
same,growth inhibition,[10]; at 11.0 µM,-10%
same,growth inhibition,[10]; at 33.0 µM,-2%
same,growth inhibition,[10]; at 100.0 µM,-12%
